The values below come from PubChem BioAssay (Tox21).

“And” between values parts separate entries of the source, which are not always exact repeats. Equal values may be shown once. Records with an inconclusive call do not appear. Where a call stands in place of a potency, no number is given. The source holds several records for some structures; these can differ, active in one and inactive in another. The source made the active and inactive calls. Calls follow the shape of the full dose curve.
Potency is read from the fitted curve at half-maximal effect.

The assay can be described thus: qHTS assay to identify small molecule agonists of the NFkB signaling pathway - cell viability counter screen (AID 1159515). Also: nearly all actives have a fitted effect of over 55% in size. The conditions noted are these: NFkB-bla ME-180 viability, CellTiter-Glo luminescence, 5 h; series mostly up to 61 µM. An excerpt:
National Center for Advancing Translational Sciences [NCATS]
NIH Chemical Genomics Center [NCGC]
U.S. Environmental Protection Agency [EPA]
National Institutes of Environmental Health Sciences [NIEHS]
National Toxicology Program [NTP]
U.S. Food and Drug Administration [FDA]
Transcription factors and their stimulated target gene expression play pivotal roles across many cellular processes including responses to environmental stimuli. Proper regulation of associated pathways is critical to maintain cell health and function. Constitutive activation of transcription factor pathways has been implicated in tumors as it may block cellular functions such as apoptosis and lead to invasion and metastasis. One important transcription factor that stimulates gene expression in response to cytokines, UV radiation, and other stimuli is nuclear factor-kappa B (NFkB). To measure activation of the NFkB pathway, the CellSensor NFkB-bla ME-180 cell line (Life Technologies, Carlsbad, CA) that stably expresses beta-lactamase reporter gene under the regulation of a NF-kB response element was used. This assay allows measurement of the NFkB pathway activity induced by compounds in a ME-180 cell line. This system quantitates NF-kB activity using a FRET-based assay system where beta-lactamase expression disrupts FRET, allowing for fluorescent measurement of activity. This cell line has been used to screen the Tox21 10K compound library and to identify compounds that induce the NFkB pathway activity. The cytotoxicity of the Tox21 compound library against the NFkB-bla ME-180 cell line was tested in parallel by measuring cell viability using the CellTiter-Glo assay in the same wells.
Tox21 Assay Protocol Summary:
NFkB-bla ME-180 cells were dispensed at 2,000 cells/6 uL of assay medium per well into black wall/clear-bottom 1536-well plates using a Multidrop Combi (ThermoFisher Scientific, Waltham, MA) dispenser. After the assay plates were incubated at 37 C and 5% CO2 for an overnight, 23 nL of compounds dissolved in DMSO, positive controls or DMSO only was transferred to the assay plate by a Pintool station (Kalypsys, San Diego, CA). The assay plates were incubated at 37 C and 5% CO2 for 5 hr. One uL of LiveBLAzer B/G FRET substrate (Life Technologies) was added using a Flying Reagent Dispenser (Aurora Discovery, San Diego, CA) and the plates were incubated at room temperature for 1.5 hr. Fluorescence intensity (405 nm excitation, 460 nm and 530 nm emissions) was measured using an Envision plate reader (PerkinElmer, Shelton, CT). For cytotoxicity, 3 ul/well of CellTiter-Glo reagent was added into the assay plates using an FRD. After 30 min incubation at room temperature, the luminescence intensity was measured using a ViewLux plate reader (PerkinElmer).
On the technique in general: In qHTS, concentration-response curves come from the screen itself.
As to `CCn1c2ccccc2c2cc(N)ccc21`, the Potency result was “inactive”. Under `CC1=CC(=O)c2ccccc2C1=O` stands 24.5 µM (active); under `CC(=O)CC(=O)Nc1ccc2[nH]c(=O)[nH]c2c1`, “inactive”. Under `CCCNC(C)C(=O)Nc1ccccc1C` (stereo not given) stands “inactive”; under `O=C(O)c1cccc(C(=O)O)c1`, “inactive”. Under `COc1ccc(CCN(C)CCCC(C#N)(c2ccc(OC)c(OC)c2)C(C)C)cc1OC` (stereo not given) stands “inactive”; under `Cc1cccc(O)c1C`, “inactive”; under `CC[C@H]1CN2CCc3cc(OC)c(OC)cc3[C@@H]2C[C@@H]1C[C@H]1NCCc2cc(OC)c(OC)cc21`, “inactive”. With `CCN(CC)C(=S)SSC(=S)N(CC)CC`, the Potency was 1 µM (active) and inactive. As for `Cc1cc(OCCOCC[N+](C)(C)Cc2ccccc2)ccc1C(C)(C)CC(C)(C)C`, the figure is 38.7 µM (active) and 26.8 µM (active). Turning to `Cc1cc(C(C)(C)C)c(O)c(C(C)(C)C)c1`, the Potency entry was “inactive”. In the case of `BrC1CCC(Br)C(Br)CCC(Br)C(Br)CCC1Br` (stereo not given), the Potency entry is “inactive”.

Consider `Oc1c(Cl)cc(Cl)c(Cl)c1Cc1c(O)c(Cl)cc(Cl)c1Cl`, for which the Potency was 34.6 µM (active) and 43.6 µM (active). Turning to `O=C(Cl)c1cccc(C(=O)Cl)c1`, the Potency entry is “inactive”.

`CC(C)C(=O)c1c(C(C)C)nn2ccccc12`: the Potency result was “inactive”. For the compound `CNC1(C)C2CCC(C2)C1(C)C` (stereo not given), the Potency entry is “inactive”.

In the case of `Oc1ccc(Cl)cc1Cc1cc(Cl)ccc1O`, the Potency entry is “inactive”. As for `O=C1Nc2ccccc2C1(c1ccc(O)cc1)c1ccc(O)cc1`, the figure is 0.174 µM (active).

As to `Cc1cc(Cc2cc(C)cc(C(C)(C)C)c2O)c(O)c(C(C)(C)C)c1`, the Potency was 11 µM (active) and 17.4 µM (active). With `CCCCCC(=O)O[C@]1(C(C)=O)CC[C@H]2[C@@H]3CCC4=CC(=O)CC[C@]4(C)[C@H]3CC[C@@]21C`, the Potency result is “inactive”.

Consider `NC(N)=Nc1nc(CSCC/C(N)=N/S(N)(=O)=O)cs1`, for which the Potency result is “inactive”. As for `N[C@@H]1CONC1=O`, the entry is “inactive”; as for `CC(C)(C)NC(=O)[C@@H]1CN(Cc2cccnc2)CCN1C[C@@H](O)C[C@@H](Cc1ccccc1)C(=O)N[C@H]1c2ccccc2C[C@H]1O`, “inactive”. As for `C=CC(=O)OCCCCCCOC(=O)C=C`, the entry is “inactive”; as for `CCCCC/C=C/CC1CC(=O)OC1=O` (stereo not given), “inactive”; as for `CN1C(=O)c2ccc([N+](=O)[O-])cc2C1=O`, “inactive”.

Consider `Nc1ccc(O)cc1`, for which the Potency entry is “inactive”.

For the compound `O=C(OCc1ccccc1)c1ccc(O)cc1`, the Potency entry is “inactive”.

`CC(C)(C)NCC(O)c1cc(O)cc(O)c1` (stereo not given): the Potency result is “inactive”. As for `CCCN[C@H]1CCc2nc(N)sc2C1`, the entry is “inactive”. As for `c1ccc2c(c1)-c1cccc3c1c-2cc1ccccc13`, the entry is “inactive”.

Turning to `CO[Si](OC)(OC)c1ccccc1`, the Potency entry was “inactive”. As for `c1cc(C(c2ccc(OCC3CO3)cc2)C(c2ccc(OCC3CO3)cc2)c2ccc(OCC3CO3)cc2)ccc1OCC1CO1` (stereo not given), the entry is “inactive”; as for `C=CC(=O)OCCCCCCCC`, “inactive”; as for `NC(N)=NC(=O)Cc1c(Cl)cccc1Cl`, “inactive”.

For the compound `CCN(CC)C(=O)Nc1ccc(OCC(O)CNC(C)(C)C)c(C(C)=O)c1` (stereo not given), the Potency result was “inactive”. Under `CCN(CC)c1ccc2c(C)cc(=O)oc2c1` stands “inactive”. Under `CC1COc2c(N3CCN(C)CC3)c(F)cc3c(=O)c(C(=O)O)cn1c23` (stereo not given) stands “inactive”. For the compound `CC(C)CCOC(=O)c1ccc(N(C)C)cc1`, the Potency result is “inactive”. Turning to `C1COC(NC(C2CC2)C2CC2)=N1`, the Potency result is “inactive”.
